# Reference: the supplement of paper PMC10849652
# Of roughly 7,900 targets only a part is listed; those with a hit were picked by preference. About 0.6% of all pairs of compound and target were hits. Values without a mark were called inactive.
# Columns and labels:
# Assay in all cases: log2 fold change, soluble protein after heating vs DMSO (PISA); higher = thermal stabilisation; K562 cells, 10 uM, 30 min; active = over 0.2 and 3.5 SD of the protein, either way, in both replicates (recomputed)
# [1] = compound: CS(=O)(=O)c1ccc(-c2cnc(N)c(C(=O)Nc3ccccc3)n2)cc1
# Outline: (§1)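 K562 cells (2×10^6 cells/mL) were treated with 10 μM compound for 30 min, and aliquots were heated for 3 min over 48°C-58°C. Pooled aliquots were extracted in PBS with 0.5% NP-40 at 4°C, and the supernatant after 21,000xg for 90 min was measured by TMTpro 16plex LC-MS/MS with channel sums equalised. Reported thermal stability, relative to control samples and from duplicates, is a log2 fold change.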
# crizotinib = compound: C[C@@H](Oc1cc(-c2cnn(C3CCNCC3)c2)cnc1N)c1c(Cl)ccc(F)c1Cl [crizotinib]
# Outline: as §1
# [2] = compound: C[C@H](C1=CC=C(C=C1)C(=O)NC2=C3C=CNC3=NC=C2)N
# Outline: as §1
# duvelisib = compound: C[C@H](Nc1ncnc2nc[nH]c12)c1cc2cccc(Cl)c2c(=O)n1-c1ccccc1 [duvelisib]
# Outline: as §1
# gandotinib = compound: Cc1cc(Nc2cc(CN3CCOCC3)c3nc(C)c(Cc4ccc(Cl)cc4F)n3n2)n[nH]1 [gandotinib]
# Outline: as §1
# tozasertib = compound: Cc1cc(Nc2cc(N3CCN(C)CC3)nc(Sc3ccc(NC(=O)C4CC4)cc3)n2)n[nH]1 [tozasertib]
# Outline: as §1
# [3] = compound: Cc1cc(SCc2sc(-c3ccc(C(F)(F)F)cc3)nc2C)ccc1OCC(=O)O
# Outline: as §1
# doramapimod = compound: Cc1ccc(-n2nc(C(C)(C)C)cc2NC(=O)Nc2ccc(OCCN3CCOCC3)c3ccccc23)cc1 [doramapimod]
# Outline: as §1
# ispinesib = compound: Cc1ccc(C(=O)N(CCCN)[C@@H](c2nc3cc(Cl)ccc3c(=O)n2Cc2ccccc2)C(C)C)cc1 [ispinesib]
# Outline: as §1
# [4] = compound: Cc1cccc(CC(=O)N2CCc3c2ccc(-c2cn(C)c4ncnc(N)c24)c3F)n1
# Outline: as §1
# nilotinib = compound: Cc1cn(-c2cc(NC(=O)c3ccc(C)c(Nc4nccc(-c5cccnc5)n4)c3)cc(C(F)(F)F)c2)cn1 [nilotinib]
# Outline: as §1
# [5] = compound: Cc1nc(Nc2n[nH]c3c2CN(C(=O)N[C@H](CN(C)C)c2ccccc2)C3(C)C)c2sccc2n1
# Outline: as §1
# dasatinib = compound: Cc1nc(Nc2ncc(C(=O)Nc3c(C)cccc3Cl)s2)cc(N2CCN(CCO)CC2)n1 [dasatinib]
# Outline: as §1
# [6] = compound: Cc1ncc(-c2ccnc(Nc3ccc(S(C)(=O)=O)cc3)n2)n1C(C)C
# Outline: as §1
# [7] = compound: Cn1cc(-c2ccc3c(c2)CCN3C(=O)Cc2cccc(C(F)(F)F)c2)c2c(N)ncnc21
# Outline: as §1
# [8] = compound: Cn1cc(-c2ccc3nnc(C(F)(F)c4ccc5ncccc5c4)n3n2)cn1
# Outline: as §1
# tipifarnib = compound: Cn1cncc1[C@@](N)(c1ccc(Cl)cc1)c1ccc2c(c1)c(-c1cccc(Cl)c1)cc(=O)n2C [tipifarnib]
# Outline: as §1
# mubritinib = compound: FC(F)(F)c1ccc(/C=C/c2nc(COc3ccc(CCCCn4ccnn4)cc3)co2)cc1 [mubritinib]
# Outline: as §1
# bafetinib = compound: Cc1ccc(NC(=O)c2ccc(CN3CC[C@H](N(C)C)C3)c(C(F)(F)F)c2)cc1Nc1nccc(-c2cncnc2)n1 [bafetinib]
# Outline: as §1
# [9] = compound: C[C@@H]1COCCN1C2=NC(=NC(=C2)C3(CC3)S(=O)(=O)C)C4=C5C=CNC5=CC=C4
# Outline: as §1
# Sequence of UniProt Q9BY78 (Q9BY78 whole entry, looked up): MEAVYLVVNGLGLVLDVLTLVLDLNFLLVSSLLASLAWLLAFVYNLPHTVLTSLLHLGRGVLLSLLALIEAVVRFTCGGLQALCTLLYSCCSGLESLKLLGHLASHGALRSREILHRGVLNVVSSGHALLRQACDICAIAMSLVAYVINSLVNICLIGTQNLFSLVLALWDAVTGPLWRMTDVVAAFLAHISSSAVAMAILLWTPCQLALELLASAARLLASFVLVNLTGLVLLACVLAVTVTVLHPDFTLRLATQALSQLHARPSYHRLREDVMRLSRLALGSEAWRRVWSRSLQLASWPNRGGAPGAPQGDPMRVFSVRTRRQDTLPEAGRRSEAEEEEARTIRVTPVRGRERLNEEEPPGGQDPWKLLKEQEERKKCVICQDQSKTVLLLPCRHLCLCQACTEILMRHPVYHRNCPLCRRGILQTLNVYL
# Sequence of UniProt Q01196 (Q01196 whole entry, looked up): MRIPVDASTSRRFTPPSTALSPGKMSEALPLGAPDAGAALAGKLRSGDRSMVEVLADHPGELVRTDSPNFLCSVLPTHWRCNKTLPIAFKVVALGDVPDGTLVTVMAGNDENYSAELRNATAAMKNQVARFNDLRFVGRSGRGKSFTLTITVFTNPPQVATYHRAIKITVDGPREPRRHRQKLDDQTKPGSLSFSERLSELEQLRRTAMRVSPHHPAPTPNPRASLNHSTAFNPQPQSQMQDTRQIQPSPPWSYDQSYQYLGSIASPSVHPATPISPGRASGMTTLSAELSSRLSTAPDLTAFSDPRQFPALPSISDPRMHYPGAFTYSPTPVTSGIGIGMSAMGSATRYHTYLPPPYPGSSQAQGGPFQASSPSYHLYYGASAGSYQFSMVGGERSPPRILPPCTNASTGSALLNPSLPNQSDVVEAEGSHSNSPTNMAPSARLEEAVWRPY
# Sequence of UniProt A6NEQ0 (A6NEQ0 whole entry, looked up): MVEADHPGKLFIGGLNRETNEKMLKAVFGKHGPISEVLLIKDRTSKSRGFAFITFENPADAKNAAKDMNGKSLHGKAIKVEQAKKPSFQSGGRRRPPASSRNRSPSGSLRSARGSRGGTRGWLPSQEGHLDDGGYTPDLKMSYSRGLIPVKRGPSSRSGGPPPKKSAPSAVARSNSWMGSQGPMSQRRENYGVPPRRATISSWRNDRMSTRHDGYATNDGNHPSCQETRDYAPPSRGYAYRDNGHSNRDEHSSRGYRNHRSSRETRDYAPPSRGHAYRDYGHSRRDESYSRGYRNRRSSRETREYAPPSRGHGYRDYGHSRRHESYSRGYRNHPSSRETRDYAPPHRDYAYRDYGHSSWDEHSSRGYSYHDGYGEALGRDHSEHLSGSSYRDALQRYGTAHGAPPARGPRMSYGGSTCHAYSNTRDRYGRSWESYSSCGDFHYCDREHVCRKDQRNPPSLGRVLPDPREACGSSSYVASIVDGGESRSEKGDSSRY
# Sequence of UniProt Q9Y3L5 (Q9Y3L5 whole entry, looked up): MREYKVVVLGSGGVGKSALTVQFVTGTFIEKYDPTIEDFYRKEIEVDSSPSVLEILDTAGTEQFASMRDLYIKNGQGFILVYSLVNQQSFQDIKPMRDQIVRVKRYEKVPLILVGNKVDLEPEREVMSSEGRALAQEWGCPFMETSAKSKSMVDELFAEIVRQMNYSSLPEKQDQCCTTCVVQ
# Sequence of UniProt O75056 (O75056 whole entry, looked up): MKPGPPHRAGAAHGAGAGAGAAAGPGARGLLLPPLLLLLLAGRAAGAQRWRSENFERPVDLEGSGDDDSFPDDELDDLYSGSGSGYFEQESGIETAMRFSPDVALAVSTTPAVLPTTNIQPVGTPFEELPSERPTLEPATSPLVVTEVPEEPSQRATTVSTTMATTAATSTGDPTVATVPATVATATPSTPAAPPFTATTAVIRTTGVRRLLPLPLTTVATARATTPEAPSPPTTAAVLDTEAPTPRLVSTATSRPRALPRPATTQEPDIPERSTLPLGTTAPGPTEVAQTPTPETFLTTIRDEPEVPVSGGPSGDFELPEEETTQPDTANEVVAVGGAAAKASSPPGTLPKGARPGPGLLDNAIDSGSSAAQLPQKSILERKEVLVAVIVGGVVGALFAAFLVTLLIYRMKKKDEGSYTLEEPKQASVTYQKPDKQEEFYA
# Sequence of UniProt O15127 (O15127 whole entry, looked up): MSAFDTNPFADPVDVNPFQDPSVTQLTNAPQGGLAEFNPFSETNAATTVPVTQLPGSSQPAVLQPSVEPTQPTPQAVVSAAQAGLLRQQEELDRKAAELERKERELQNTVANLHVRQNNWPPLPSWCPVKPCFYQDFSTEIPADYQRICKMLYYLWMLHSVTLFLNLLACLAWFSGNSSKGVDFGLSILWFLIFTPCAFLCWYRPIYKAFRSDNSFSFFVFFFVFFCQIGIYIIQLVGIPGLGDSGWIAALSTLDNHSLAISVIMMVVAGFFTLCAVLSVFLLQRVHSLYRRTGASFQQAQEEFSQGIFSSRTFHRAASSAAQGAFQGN
# Sequence of UniProt P60602 (P60602 whole entry, looked up): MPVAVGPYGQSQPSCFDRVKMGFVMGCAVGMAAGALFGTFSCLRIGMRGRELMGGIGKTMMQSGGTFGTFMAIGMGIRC
# Sequence of UniProt O00560 (O00560 whole entry, looked up): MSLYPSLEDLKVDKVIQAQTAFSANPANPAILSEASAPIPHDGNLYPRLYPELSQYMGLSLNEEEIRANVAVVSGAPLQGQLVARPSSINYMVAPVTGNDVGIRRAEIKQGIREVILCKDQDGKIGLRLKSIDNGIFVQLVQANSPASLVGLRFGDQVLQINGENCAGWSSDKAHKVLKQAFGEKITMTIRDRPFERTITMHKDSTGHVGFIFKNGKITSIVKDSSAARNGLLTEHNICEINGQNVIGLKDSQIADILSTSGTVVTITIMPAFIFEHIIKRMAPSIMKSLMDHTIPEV
# Sequence of UniProt A1X283 (A1X283 whole entry, looked up): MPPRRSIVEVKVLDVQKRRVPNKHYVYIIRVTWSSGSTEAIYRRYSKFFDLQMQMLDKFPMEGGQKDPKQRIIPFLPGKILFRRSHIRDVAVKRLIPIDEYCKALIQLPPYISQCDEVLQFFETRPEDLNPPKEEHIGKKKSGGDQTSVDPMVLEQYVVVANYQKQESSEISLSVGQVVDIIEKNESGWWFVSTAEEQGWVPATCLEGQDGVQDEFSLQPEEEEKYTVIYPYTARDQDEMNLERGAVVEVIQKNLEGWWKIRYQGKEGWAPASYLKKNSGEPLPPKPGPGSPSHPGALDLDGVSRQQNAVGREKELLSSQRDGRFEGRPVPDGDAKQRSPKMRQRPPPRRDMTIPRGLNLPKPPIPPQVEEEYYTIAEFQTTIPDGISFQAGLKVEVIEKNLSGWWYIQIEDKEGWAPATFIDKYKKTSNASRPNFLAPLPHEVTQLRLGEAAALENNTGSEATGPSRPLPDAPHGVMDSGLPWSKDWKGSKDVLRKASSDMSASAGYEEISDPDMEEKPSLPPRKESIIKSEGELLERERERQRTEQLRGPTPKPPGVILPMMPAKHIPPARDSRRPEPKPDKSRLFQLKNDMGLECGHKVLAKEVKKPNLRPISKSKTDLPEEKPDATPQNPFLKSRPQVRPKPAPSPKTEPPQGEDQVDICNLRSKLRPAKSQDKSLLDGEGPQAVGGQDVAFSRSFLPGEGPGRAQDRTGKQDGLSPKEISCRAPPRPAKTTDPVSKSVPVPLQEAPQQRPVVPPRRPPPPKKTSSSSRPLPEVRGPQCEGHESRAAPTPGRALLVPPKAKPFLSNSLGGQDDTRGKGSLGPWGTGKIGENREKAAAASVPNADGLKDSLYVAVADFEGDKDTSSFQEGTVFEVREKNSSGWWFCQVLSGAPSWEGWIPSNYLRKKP
# Sequence of UniProt P43003 (P43003 whole entry, looked up): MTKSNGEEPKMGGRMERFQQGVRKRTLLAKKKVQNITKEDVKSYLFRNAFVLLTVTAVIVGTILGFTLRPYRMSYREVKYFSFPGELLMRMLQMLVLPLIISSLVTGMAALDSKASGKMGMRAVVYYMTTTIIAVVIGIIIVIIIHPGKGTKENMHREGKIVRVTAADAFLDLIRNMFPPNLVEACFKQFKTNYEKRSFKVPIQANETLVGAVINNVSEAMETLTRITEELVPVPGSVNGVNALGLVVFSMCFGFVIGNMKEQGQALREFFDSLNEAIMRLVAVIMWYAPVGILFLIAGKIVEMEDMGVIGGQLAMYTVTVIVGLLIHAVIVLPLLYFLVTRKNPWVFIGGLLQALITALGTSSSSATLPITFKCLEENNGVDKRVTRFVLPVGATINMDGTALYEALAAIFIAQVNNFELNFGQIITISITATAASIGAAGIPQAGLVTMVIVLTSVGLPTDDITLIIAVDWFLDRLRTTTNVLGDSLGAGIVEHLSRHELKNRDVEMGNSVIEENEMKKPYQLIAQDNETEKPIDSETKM
# Sequence of UniProt Q02383 (Q02383 whole entry, looked up): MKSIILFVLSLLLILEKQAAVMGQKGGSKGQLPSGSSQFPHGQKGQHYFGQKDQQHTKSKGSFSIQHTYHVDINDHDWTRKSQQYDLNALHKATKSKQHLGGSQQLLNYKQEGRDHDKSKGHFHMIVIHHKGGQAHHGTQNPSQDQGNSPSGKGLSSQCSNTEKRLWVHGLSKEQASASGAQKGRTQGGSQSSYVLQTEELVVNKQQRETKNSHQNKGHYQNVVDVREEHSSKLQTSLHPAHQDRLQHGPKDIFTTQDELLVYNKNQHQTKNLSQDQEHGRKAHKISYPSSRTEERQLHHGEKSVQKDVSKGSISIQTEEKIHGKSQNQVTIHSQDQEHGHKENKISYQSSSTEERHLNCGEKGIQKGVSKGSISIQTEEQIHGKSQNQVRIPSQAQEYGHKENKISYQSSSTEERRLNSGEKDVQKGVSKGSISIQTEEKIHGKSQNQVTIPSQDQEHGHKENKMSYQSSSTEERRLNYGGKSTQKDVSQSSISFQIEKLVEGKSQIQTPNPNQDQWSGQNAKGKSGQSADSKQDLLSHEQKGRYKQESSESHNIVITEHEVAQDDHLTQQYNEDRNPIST
# Sequence of UniProt P60903 (P60903 whole entry, looked up): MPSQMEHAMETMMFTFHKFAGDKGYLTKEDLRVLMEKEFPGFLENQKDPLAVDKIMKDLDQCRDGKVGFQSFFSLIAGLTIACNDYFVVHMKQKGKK
Target,log2 fold change [1],log2 fold change (crizotinib),log2 fold change [2],log2 fold change (duvelisib),log2 fold change (gandotinib),log2 fold change (tozasertib),log2 fold change [3],log2 fold change (doramapimod),log2 fold change (ispinesib),log2 fold change [4],log2 fold change (nilotinib),log2 fold change [5],log2 fold change (dasatinib),log2 fold change [6],log2 fold change [7],log2 fold change [8],log2 fold change (tipifarnib),log2 fold change (mubritinib),log2 fold change (bafetinib),log2 fold change [9]
RUFY3 isoform 3 (UniProt Q7L099),0.017,0.007,-0.085,-0.073,-0.012,0.002,0.617 (active),-0.057,-0.048,-0.018,-0.16,0.045,-0.271,0.052,0.024,0.134,-0.116,0.043,,
RNF26 (UniProt Q9BY78),,,,,0.008,,,,-0.829,0.111,,,,,,-0.011,,,0.083,
SDC3 (UniProt O75056),-0.047,,0.151,0.11,-0.193,-0.131,-0.19,,,0.419,-0.004,0.07,0.073,-0.036,-0.019,,,,,0.057
SLC1A3 (UniProt P43003),,,-0.039,-0.084,-0.042,-0.194,0.201,,0.126,0.013,0.131,-0.063,-0.203,-0.077,0.133,-0.009,0.054,0.096,-0.051,0.167
SH3PXD2B (UniProt A1X283),0.002,,0.055,,0.077,-0.1,,,,-0.058,-0.124,0.129,,-0.152,0.024,,,0,-0.954 (active),0.246
RALGPS2 (UniProt Q86X27),,-0.237,0.222,-0.117,0.08,-0.112,0.106,0.289,,-0.001,,,-0.011,,0.043,,,-0.198,-0.072,-0.199
RBM6 (UniProt P78332),0,0.148,0.013,-0.154,-0.043,-0.094,-0.183,0.032,,-0.048,0.062,-0.109,0.025,-0.194,-0.052,,0.028,-0.072,,
SAFB2 (UniProt K7EQU4),,-0.244,,,,,,-0.04,,,0.155,0.162,,-0.113,,,,,-0.053,0.275
SEPTIN5 (UniProt G3XAH0),-0.042,,-0.089,-0.032,-0.153,-0.028,-0.036,,-0.017,-0.013,-0.05,-0.024,-0.049,-0.008,-0.05,0.082,0.006,-0.011,-0.038,0.087
ROMO1 (UniProt P60602),0.023,,0.064,0.117,-0.033,-0.003,-0.059,,-0.061,-0.022,-0.001,0.027,-0.03,-0.039,0.066,0.063,0.062,0.01,0.056,0.121
SCLT1 (UniProt Q96NL6),0.148,0.003,-0.081,0.038,0.149,-0.144,-0.028,0.055,,-0.009,-0.099,-0.043,-0.052,0.041,0.191,,,0.098,0.087,
RPS19 (UniProt M0R2L9),,,,,,-0.034,,,,,0.116,0,,-0.267,,,-0.126,0.229,,
SCAMP2 (UniProt O15127),0.019,,-0.544 (active),0.009,0.034,0.044,-0.065,,-0.073,-0.125,0.084,-0.107,-0.027,0.058,0.11,0.062,-0.061,0.046,-0.113,-0.213
RUNX1 isoform 8 (UniProt Q01196),0.106,-0.066,,-0.045,0.088,,0.178,0.054,0.155,-0.224,-0.07,-0.281,-0.082,-0.209,,-0.104,0.001,0.01,-0.149,0.089
RNF220 isoform 3 (UniProt Q5VTB9),,,,,,,,,,,,,,,,,-0.282,,,
RMDN2 isoform 2 (UniProt Q96LZ7),,0,,,,,,0.145,-0.112,,-0.556,0.661,,-0.115,,-0.104,,-0.231,,
RPS3 (UniProt E9PJN9),,,,0.102,-0.017,-0.215,0.148,,-0.224,0.076,,,-0.207,,,-0.159,,,,
RNF41 (UniProt Q9H4P4),,,,,,,,,,,,,,,,,,,-0.09,
SEMG2 (UniProt Q02383),-0.058,,-0.021,,-0.032,-0.043,,,,0.016,-0.083,0.056,,0.003,0.008,,,-0.044,-0.089,0.096
RPS3A (UniProt D6R9B6),-0.014,,,-0.015,,-0.134,0.069,,,,,,0.155,,,,,,,
RAP2C (UniProt Q9Y3L5),-0.046,,-0.144,0.06,-0.742 (active),-0.039,-0.108,,0.009,0.157,0.181,0.069,0.018,0.019,0.047,-0.032,0.086,0.041,0.115,0.007
SDCBP isoform 2 (UniProt O00560),0.093,,,0.019,0.058,0.045,0.069,,-0.185,-0.066,0.108,-0.219,-0.083,-0.205,,-0.085,0.109,0.033,-0.298,-0.108
RBMY1E (UniProt A6NEQ0),,-0.122,-0.12,,-0.137,0.113,,-0.007,-0.148,0.219,0.009,-0.038,,0.026,0.29,-0.164,-0.016,0.192,-0.041,
RCOR3 isoform 3 (UniProt Q9P2K3),-0.039,-0.117,-0.061,0.105,-0.015,0.091,0.104,-0.047,-0.065,0.039,-0.019,0.001,-0.09,-0.022,-0.056,0.006,-0.119,0.09,0.023,
S100A10 (UniProt P60903),-0.004,,0.063,,0.131,0.057,,,,-0.035,0.072,-0.057,,-0.016,0.146,,0.131,,-0.026,
